PubChem BioAssay AID1645853 (Buhrlage Lab, Dana-Farber Cancer Institute and Novartis …, 2021)
About 2,000 (4.3%) of roughly 47,000 compounds were called active. Cut-off read from the data, not from the text of the source: active = inhibition above about 30%; inactive = the rest. The list comes from a sample in which actives are over-represented; it also holds similar structures and randomly drawn compounds.

Biological target: Ubiquitin carboxyl-terminal hydrolase 8 (Homo sapiens) (UniProt P40818)
Test: inhibitors of human USP8 deubiquitinase (AID 1645853)
Settings: purified USP8, Ub-rhodamine cleavage fluorescence, 30 min; at 20 µM; stronger effect = higher value

Sequence of Ubiquitin carboxyl-terminal hydrolase 8 (Homo sapiens) (P40818 whole entry, looked up): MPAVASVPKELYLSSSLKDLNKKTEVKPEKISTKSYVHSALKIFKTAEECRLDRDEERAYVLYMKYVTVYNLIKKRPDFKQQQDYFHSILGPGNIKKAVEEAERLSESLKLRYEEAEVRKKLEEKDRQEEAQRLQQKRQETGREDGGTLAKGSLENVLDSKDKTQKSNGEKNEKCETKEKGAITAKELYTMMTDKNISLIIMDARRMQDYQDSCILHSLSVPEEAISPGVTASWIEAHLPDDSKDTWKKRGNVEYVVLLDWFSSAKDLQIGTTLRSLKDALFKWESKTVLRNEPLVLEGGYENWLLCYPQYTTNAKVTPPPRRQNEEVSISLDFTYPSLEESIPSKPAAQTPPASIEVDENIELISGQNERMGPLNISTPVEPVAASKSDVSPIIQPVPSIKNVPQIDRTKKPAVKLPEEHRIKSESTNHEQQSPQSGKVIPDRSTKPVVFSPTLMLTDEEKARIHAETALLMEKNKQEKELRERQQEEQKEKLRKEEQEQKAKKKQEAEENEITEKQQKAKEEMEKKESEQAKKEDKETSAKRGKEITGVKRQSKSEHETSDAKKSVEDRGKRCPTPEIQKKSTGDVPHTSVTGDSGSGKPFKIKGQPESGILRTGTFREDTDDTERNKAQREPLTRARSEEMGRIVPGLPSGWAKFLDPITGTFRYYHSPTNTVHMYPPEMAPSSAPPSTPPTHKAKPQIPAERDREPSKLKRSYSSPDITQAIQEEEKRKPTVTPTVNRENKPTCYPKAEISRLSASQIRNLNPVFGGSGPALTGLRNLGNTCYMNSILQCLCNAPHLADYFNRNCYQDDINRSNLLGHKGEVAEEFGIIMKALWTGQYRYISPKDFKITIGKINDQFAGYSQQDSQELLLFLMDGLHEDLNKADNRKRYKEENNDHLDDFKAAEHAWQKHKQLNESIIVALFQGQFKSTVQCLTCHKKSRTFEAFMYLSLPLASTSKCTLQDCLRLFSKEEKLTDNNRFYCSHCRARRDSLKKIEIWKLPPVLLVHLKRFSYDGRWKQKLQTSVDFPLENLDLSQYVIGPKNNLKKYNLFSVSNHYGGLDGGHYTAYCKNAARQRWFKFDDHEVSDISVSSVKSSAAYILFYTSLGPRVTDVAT

inhibition, active:
CC1CCN(c2nc(F)c3c(c2F)S(=O)(=O)CCN3Cc2cccnc2)CC1 85.2%
c1coc(CNc2nc(Nc3cccc4ccccc34)nc3ccccc23)c1 35.8%
COc1cccc(CNC(=O)c2ccc3c(=O)nc4c(-c5ccccc5)n[nH]n4c3c2)c1 71.8%
COCCn1c(=O)[nH]c2cc(C(=O)NCCNc3ccc([N+](=O)[O-])cc3C#N)ccc2c1=O 55.6%
COc1ccc(NC(=O)Cc2noc(-c3cccc(OC)c3)n2)cc1 50.5%
O=C(NCCc1ccccc1)c1ccc2c(=O)n(Cc3ccco3)c(=O)n(Cc3cccc([N+](=O)[O-])c3)c2c1 83.9%
Cn1cc2nc(SCC(=O)NCc3ccc(Cl)cc3)n(CC3CC3)c(=O)c2n1 38.7%
CCOc1ccc(-c2noc(-c3nn(-c4cccc(OC)c4)ccc3=O)n2)cc1 81.8%
O=C(NC1CCCCC1)c1ccc2c(=O)nc3c(-c4ccccc4F)n[nH]n3c2c1 49.8%
NC(=O)c1ccc(NC(=O)Cc2cc(-c3ccc(Cl)cc3)on2)cc1 62.4%
COc1cccc(CN2C(=O)c3ccccc3C2C(=O)NCc2ccccc2OC)c1 (centres undefined) 34.7%
Clc1cc2nc(N3CCN(c4ccccn4)CC3)c3nncn3c2cc1Cl 75.6%
COc1ccc(-c2nc3c(c(=O)c4ccccc4n3C)c(=O)n2Cc2ccco2)cc1 89.7%
Cc1ccc(Cn2cc(-c3noc(-c4ccc[nH]4)n3)nn2)cc1 35.7%
O=C(COc1ccccc1)Nc1cnc(-c2cccc(Cl)c2)nc1 60.7%
Cc1ccc(CC(=O)Nc2nnc(C3CC(=O)N(c4ccc(C)c(C)c4)C3)s2)cc1 (centres undefined) 35.8%
O=C(CN1CCN(CC(=O)Nc2ccc3c(c2)OCO3)CC1)Nc1ccc(F)cc1 38.1%
Cc1ccc(-n2cc(-c3noc(C(=O)Nc4ccc(F)cc4C)n3)nn2)cc1 99%
C#CCOc1ccc2ccccc2c1CN1CCc2ccccc2C1 41.1%

inhibition, inactive:
O=c1c2ccccc2n(Cc2ccccc2Cl)c(=O)n1Cc1ccco1 -2.33%
CCc1ccc(C(=O)N2CCN(c3nnc4ccccn34)CC2)cc1 -1.4%
COc1ccc(-c2c(C)noc2C)cc1S(=O)(=O)NC1CCCC1 -9.12%
O=c1c(S(=O)(=O)N2CCCC2)cccn1Cc1cc(=O)n2ccccc2n1 -4.28%
Cn1nc(C2CCN(Cc3ccc4c(c3)CC(C)(C)O4)CC2)c2nccnc21 -31%
Cc1oc(CNC(=O)Cc2ccc(Cl)cc2)nc1C(=O)N1CCC(C)CC1 0.0949%
O=S(=O)(c1ccccc1)n1nc(-c2cccnc2)nc1NCc1ccc(Cl)cc1 3.57%
Cn1c2c(c(=O)n(C)c1=O)C(c1cccc(Cl)c1Cl)CC(=O)N2 (centres undefined) -0.255%
CC(=O)c1ccc(NC(=O)Cn2c(=O)n(-c3ccccc3)c3ncccc32)cc1 10.4%
Cc1[nH]c(C)c(S(=O)(=O)NC2CC2)c1-c1nc(C2CC2)no1 -17.3%
O=C(c1ccccc1)c1ccc(NC2CCCc3ccccc32)c([N+](=O)[O-])c1 (centres undefined) -7.98%
COc1ccc2c(c1)c(N1CCCC1=O)c(C(=O)NCc1ccccn1)n2C -0.85%
COc1cccc(C2C(C(=O)Nc3ccccc3C)=C(C)Nc3ncnn32)c1OCc1ccccc1 (centres undefined) -22.6%
O=C(NC(c1ccccc1)C1CC1)c1ccc2c(c1)S(=O)(=O)Nc1ncnn1-2 (centres undefined) -8.33%
CCn1c(-c2ccccc2)c(C(=O)COC(=O)C(NC(=O)c2ccccc2)C(C)C)c2ccccc21 (centres undefined) 13.1%
Cc1ccc(C(=O)N2C[C@@H]3CCN(c4ncccn4)C[C@@H]3C2)cc1 -16.6%
O=C(NC1CC2(CCOCC2)Oc2ccccc21)c1[nH]ncc1Cl (centres undefined) 3.95%
C[C@H](NC(=O)c1ccc2c(c1)OCO2)c1nc2cc(-c3ccc(F)cc3)ncn2n1 18%
Cc1ccc(Nc2nc(O)c(CC(=O)Nc3ccc(C(C)C)cc3)s2)cc1C -0.936%
COc1cc(CN2CCCC(c3ncc(Cl)cc3S(C)(=O)=O)C2)cc(OC)c1 (centres undefined) -1.79%
Cc1ccc(N2C(=O)CN(S(C)(=O)=O)CC2(C)C(=O)NC2CCCCC2)c(C)c1 (centres undefined) 15.1%
CC1CCN(S(=O)(=O)CC(F)(F)F)Cc2nc3ccccc3n21 (centres undefined) -0.0013%
Cc1cccc(NC(=O)c2csc(-c3cn(C)c4ncccc34)n2)c1 6.69%
CN1C(=O)C(C)(C)COc2ccc(NS(=O)(=O)c3cccc(F)c3)cc21 11.7%
N#Cc1ccc(-c2nc(CS(=O)(=O)c3ccc(Cl)cc3)no2)cc1 -6.87%
O=S(=O)(Nc1ccc(N2CCOCC2)cc1)c1cccc2cccnc12 -35.6%
CCC(Cc1ccccc1)NS(=O)(=O)c1ccc2c(c1)NC(=O)CS2 (centres undefined) 3.6%
CC(C)CCNC(=O)C1(C)Cn2c(cc3ccccc32)C(=O)N1Cc1ccccc1F (centres undefined) 0.22%
CCS(=O)(=O)Nc1cc(S(=O)(=O)Nc2cc(Cl)ccc2Cl)ccc1N1CCOCC1 2.1%
COc1cccc(-c2cc(C(=O)N3CCN(c4ccc(N5CCOCC5)nn4)CC3)[nH]n2)c1 -8.45%
COc1cccc(-n2c(=O)[nH]c3c(C(N)=O)nc(-c4ccccn4)nc32)c1 -282%
COc1ccc(-c2noc(CN(C3CCCCC3)S(=O)(=O)c3ccc(OC)cc3)n2)cc1 14%
CN1CC(c2nc3ccccc3n2Cc2ccccc2)CC1=O (centres undefined) -1.18%
Cn1c(=O)c(N2CCC(C(=O)NCc3ccc(F)cc3)CC2)nc2cccnc21 7.77%
O=C(CSc1nnc(-c2cccnc2)o1)N1CCN(c2ccc(F)cc2)CC1 19%
O=C(NCc1ccco1)c1ccc2c(=O)nc3c(-c4ccc(F)cc4)n[nH]n3c2c1 -4.4%
O=C(O)c1cc(-c2cccc3ccccc23)n[nH]1 -80.6%
Cc1ccc(-c2cc(C(F)F)n3ncc(C(=O)NCC(C)C)c3n2)cc1 25.9%
CC1(C)CCC2(C(=O)O)CC[C@]3(C)C(=CC[C@@H]4[C@@]5(C)CCC(O)C(C)(C)[C@@H]5CC[C@]43C)C2C1 (some centres undefined) 4.43%
O=C(CSc1nnc(-c2ccncc2)o1)Nc1cccc(Cl)c1 4.92%
CC(=O)NC(Cc1cccc(C)c1)C(=O)NC1CCN(C(=O)c2cccc(C)c2)CC1 (centres undefined) -1.31%
C[C@@H]1CCCCCCCCC[C@@H](OC(=O)CCC(=O)O)C(=O)/C=C/C(=O)O1 -0.995%
O=C(Nc1cccnc1)[C@H]1C[C@@H]2CN(S(=O)(=O)C3CC3)C[C@H]1O2 -14%
Cc1nonc1C(=O)NCC(=O)N1Cc2ccccc2OC2(CCOCC2)C1 20.5%
Cc1ccc(-c2nnc(CCC(=O)O)o2)cc1 3.95%
CN(c1ccccc1)c1nc(=O)n(CC(=O)Nc2ccc3c(c2)OCCO3)c2ccccc12 -40.3%
O=C(NCc1noc(C2CCCC2)n1)C1CCCCC1 19.8%
CCN(C)C(=O)c1cc(-c2ccn(-c3ccccc3)n2)n2ccccc12 -39.1%
CCOC(=O)c1cc2c(ccn2-c2ccc(F)cc2)n1Cc1ncc(C)c(OC)c1C 3.2%
Cc1ccc(-c2noc(-c3cccc(OCC(=O)N(C)C)c3)n2)cc1 -30%
Cc1ccnc(SCc2nc(-c3ccc4c(c3)ncn4C)no2)n1 2.93%
Cn1nc(C(=O)Nc2ccc(F)cc2)c(=O)c2ccccc21 -3.42%
CCc1nnsc1C(=O)N1CCOC(c2cccc(N(C)C)n2)C1 (centres undefined) 11.8%
CCOc1ccccc1NC(=O)Nc1cc(-c2nc3ccccc3o2)ccc1OC 21.7%
O=C1NC(c2ccccc2)=N/C1=C/c1ccc(F)cc1 -0.962%
Cc1cc(C)cc(NC(=O)c2cnc3sc4c(n3c2=O)CCCC4)c1 3.8%
O=C(COC(=O)CCc1nc2ccccc2c(=O)[nH]1)Nc1ccc(N2CCOCC2)cc1 2.83%
CCOC(=O)c1cc2c(ccn2C)n1CC(=O)N1CCC(C)CC1 -57.3%
CC(=O)N[C@@]12CN(C)CC[C@@H]1[C@@H](c1ccccc1)N(CC(=O)Nc1cc(F)ccc1C)C2 -5.94%
Cc1ccc(CNC(=O)c2nc(-c3cn(-c4ccc(Br)cc4)nc3C)no2)o1 13.8%
COc1ccccc1CNC(=O)c1ccc(Cl)c(S(=O)(=O)N2CCCC2)c1 -5.09%
Cc1nc(-c2ccc(C(=O)NCc3ccc4c(c3)OCO4)cc2)cs1 7.04%
COc1cccc(CNC(=O)c2cc3c(=O)n(C)ccc3n2C)c1 -1.58%
Cc1ccccc1-c1nc(-c2cccc(OCC(=O)N3CCOCC3)c2)no1 7.89%
Cc1nc(C2CCCN2C(=O)c2ccc(OCC3CC3)nc2)no1 (centres undefined) 5.37%
O=C(c1ccc(Cl)cc1)N1CCSc2cc(Cl)ccc21 12%
COc1ccc(NC(=O)CSc2ncccc2C(=O)N2CCC(Cc3ccccc3)CC2)cc1OC -0.608%
CCc1cc(=O)n(CC(=O)Nc2cc(C)on2)c(-c2ccccc2)n1 -44.3%
CC(C)C(=O)N1[C@@H](c2ccccc2)C[C@@H]2NC(=O)CCC[C@H]21 1.29%
CC(C)(C)C(=O)Cn1c(=O)n(Cc2ccco2)c(=O)c2ccccc21 -0.0891%
